The results in this text go back to PubChem BioAssay (Tox21).

Molecules are shown by their SMILES. Results filed as inconclusive are left out. A call without a number means that no potency is given here. The source made the active and inactive calls. Calls come from the whole dose curve; as a rule, active = well fitted curve in the direction sought with a large enough effect in the repeat runs; inconclusive = weak or mixed curves; inactive = no such curve, though single readings can be large; an effect the other way counts as inactive or inconclusive.

One test can be described thus: qHTS RealTime-Glo MT Cell Viability Assay in HEK293 cells - 8 hour (AID 1224887). Note: nearly all actives have a fitted effect of over 50% in size. Note: potency is the fitted concentration of half-maximal effect. The following applies: RealTime-Glo luminescence; series mostly up to 76.8 µM. A digest of the protocol:
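600 cells/well were plated with the nonlytic NanoLuc/prosubstrate reagent, pre-incubated 5 h, then given 23 nL of compound in DMSO. Incubation at 37 C for 40 h, with luminescence from viable-cell-reduced substrate read repeatedly from 0 h.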
In the case of `CNC(=O)Oc1ccccc1C1OCCO1`, the Potency result was “inactive”.
As for `N#CC(Cl)(Cl)Cl`, the Potency result is “inactive”.
With `Nc1cc2c3c(c1)C(c1ccccc1)=N[C@@H](NC(=O)c1cccnc1)C(=O)N3CC2`, the Potency entry is “inactive”.
Consider `C#CCN1C(=O)COc2cc(F)c(N3C(=O)C4=C(CCCC4)C3=O)cc21`, for which the Potency entry was “inactive”.
The same measure, in the same setting: in the case of `CCCCOC(=O)[C@@H](C)Oc1ccc(Oc2ccc(C#N)cc2F)cc1` it was 12.2 µM (active).
Still for that read-out and setting: to `CCOC(=O)C1(c2ccccc2)CCN(CCc2ccc(N)cc2)CC1` belongs “inactive”; to `ClCC(Cl)(Cl)Cl`, “inactive”; to `CC(Oc1ccc(Oc2ncc(C(F)(F)F)cc2Cl)cc1)C(=O)O` (centres undefined), “inactive”.
Regarding `Cc1ncsc1CCCl`, the Potency entry is “inactive”.
The same measure, in the same setting: to `CCN(Cc1ccc(Cl)nc1)/C(=C/[N+](=O)[O-])NC` belongs “inactive”; to `C[C@]12CC[C@H]3[C@@H](CC=C4C[C@@H](O)CC[C@@]43C)[C@@H]1CC[C@@H]2O`, “inactive”; to `NC1=NC(=O)C(c2ccccc2)O1` (centres undefined), “inactive”.
Same read-out and setting: in the case of `Cc1cccc(C#N)c1` it was “inactive”.
For `Clc1ccccc1N1CCNCC1`, the Potency result is “inactive”.
As for `COP(=S)(OC)Oc1c(Cl)cc(C)cc1Cl`, the Potency result was “inactive”.
Take `CN1CCC(N(Cc2ccccc2)c2ccccc2)CC1`: the Potency entry is “inactive”.
Take `CC(C)CC#N`: the Potency entry was “inactive”.
For the compound `CN1C[C@@H](NS(=O)(=O)N(C)C)C[C@@H]2c3cccc4c3c(cn4C)C[C@H]21`, the Potency entry was “inactive”.
As to `CCN(CC)C(C)C(=O)c1ccccc1` (centres undefined), the Potency result is “inactive”.
Same read-out and setting: in the case of `CNC(=O)Oc1cccc(C(C)C)c1` it was “inactive”.
Same read-out and setting: to `CC(=O)CCc1ccc2c(c1)OCO2` belongs “inactive”; to `O=NN1CCN(N=O)CC1`, “inactive”.
Same read-out and setting: in the case of `C=C(C)[C@@H]1CC=C(C=O)CC1` it was “inactive”; in that of `CNC(=O)Oc1c(C(C)(C)C)cc(C)cc1C(C)(C)C`, “inactive”.
As to `CCC1(c2ccccc2)C(=O)NC(=O)NC1=O`, the Potency entry is “inactive”.
`OCCBr`: the Potency result was “inactive”.
Consider `BrCCCCCCBr`, for which the Potency entry was “inactive”.
Consider `CCCCCCBr`, for which the Potency result is “inactive”.
For the compound `Fc1cc(Br)ccc1CBr`, the Potency result is “inactive”.
In the case of `Cc1cnc[nH]1`, the Potency result is “inactive”.
`NC(=O)O`: the Potency result was “inactive”.
The same measure, in the same setting: to `CCOP(=S)(OCC)SCSc1ccc(Cl)cc1` belongs “inactive”.
In the case of `CC1CCC(=O)O1` (centres undefined), the Potency entry is “inactive”.
As for `ClC(Cl)Br`, the Potency entry is “inactive”.
For the compound `[O]=[Cd]`, the Potency result is “inactive”.
As to `Clc1cccc(N2CCNCC2)c1`, the Potency entry is “inactive”.
Turning to `c1cc2c(c(N3CCNCC3)c1)OCCO2`, the Potency result is “inactive”.
Turning to `CC(=O)CC(c1ccc(Cl)cc1)c1c(O)c2ccccc2oc1=O` (centres undefined), the Potency result is “inactive”.

The next test can be described thus: A CellTox Green Cytotoxicity Assay to monitor cytotoxicity in HEK293 cells - 16 hour (AID 1224888). Note: nearly all actives have a fitted effect of over 35% in size. The following applies: CellTox Green fluorescence; series mostly up to 76.8 µM. In a few lines: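 HEK293 cells, 600/well, were preincubated 5 hours and then exposed to compounds at 37 C for up to 40 hours. A cell-impermeant cyanine dye staining dead-cell DNA was read by fluorescence at 0, 8, 16, 24, 32 and 40 h time points.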
On to `CNC(=O)Oc1ccccc1C1OCCO1`, for which the Potency entry is “inactive”.
For `N#CC(Cl)(Cl)Cl`, the Potency result was “inactive”.
On the same count and under the same terms, in the case of `Nc1cc2c3c(c1)C(c1ccccc1)=N[C@@H](NC(=O)c1cccnc1)C(=O)N3CC2` it was “inactive”; in that of `C#CCN1C(=O)COc2cc(F)c(N3C(=O)C4=C(CCCC4)C3=O)cc21`, “inactive”; in that of `CCCCOC(=O)[C@@H](C)Oc1ccc(Oc2ccc(C#N)cc2F)cc1`, “inactive”.
`CCOC(=O)C1(c2ccccc2)CCN(CCc2ccc(N)cc2)CC1`: the Potency entry is “inactive”.
Consider `ClCC(Cl)(Cl)Cl`, for which the Potency result is “inactive”.
With `CC(Oc1ccc(Oc2ncc(C(F)(F)F)cc2Cl)cc1)C(=O)O` (centres undefined), the Potency entry was “inactive”.
In the case of `Cc1ncsc1CCCl`, the Potency entry is “inactive”.
For the compound `CCN(Cc1ccc(Cl)nc1)/C(=C/[N+](=O)[O-])NC`, the Potency entry is “inactive”.
Take `C[C@]12CC[C@H]3[C@@H](CC=C4C[C@@H](O)CC[C@@]43C)[C@@H]1CC[C@@H]2O`: the Potency entry was “inactive”.
With `NC1=NC(=O)C(c2ccccc2)O1` (centres undefined), the Potency entry is “inactive”.
The same measure, in the same setting: to `Cc1cccc(C#N)c1` belongs “inactive”; to `Clc1ccccc1N1CCNCC1`, “inactive”.
For the compound `COP(=S)(OC)Oc1c(Cl)cc(C)cc1Cl`, the Potency entry was “inactive”.
As for `CN1CCC(N(Cc2ccccc2)c2ccccc2)CC1`, the Potency entry is “inactive”.
The same measure, in the same setting: in the case of `CC(C)CC#N` it was “inactive”.
On the same count and under the same terms, to `CN1C[C@@H](NS(=O)(=O)N(C)C)C[C@@H]2c3cccc4c3c(cn4C)C[C@H]21` belongs “inactive”.
Take `CCN(CC)C(C)C(=O)c1ccccc1` (centres undefined): the Potency entry was “inactive”.
On to `CNC(=O)Oc1cccc(C(C)C)c1`, for which the Potency result is “inactive”.
`CC(=O)CCc1ccc2c(c1)OCO2`: the Potency result is “inactive”.
For the compound `O=NN1CCN(N=O)CC1`, the Potency entry was “inactive”.
On to `C=C(C)[C@@H]1CC=C(C=O)CC1`, for which the Potency entry was “inactive”.
`CNC(=O)Oc1c(C(C)(C)C)cc(C)cc1C(C)(C)C`: the Potency result is “inactive”.
In the case of `CCC1(c2ccccc2)C(=O)NC(=O)NC1=O`, the Potency result is “inactive”.
The same measure, in the same setting: in the case of `OCCBr` it was “inactive”; in that of `BrCCCCCCBr`, “inactive”; in that of `CCCCCCBr`, “inactive”.
Consider `Fc1cc(Br)ccc1CBr`, for which the Potency result was “inactive”.
Consider `Cc1cnc[nH]1`, for which the Potency result was “inactive”.
Regarding `NC(=O)O`, the Potency result is “inactive”.
Still for that read-out and setting: in the case of `CCOP(=S)(OCC)SCSc1ccc(Cl)cc1` it was “inactive”; in that of `CC1CCC(=O)O1` (centres undefined), “inactive”.
With `ClC(Cl)Br`, the Potency entry is “inactive”.
In the case of `[O]=[Cd]`, the Potency result is “inactive”.
Still for that read-out and setting: in the case of `Clc1cccc(N2CCNCC2)c1` it was “inactive”; in that of `c1cc2c(c(N3CCNCC3)c1)OCCO2`, “inactive”.
For the compound `CC(=O)CC(c1ccc(Cl)cc1)c1c(O)c2ccccc2oc1=O` (centres undefined), the Potency entry was “inactive”.

A short description of another test: qHTS RealTime-Glo MT Cell Viability Assay in HepG2 cells - 0 hour (AID 1224889). Note: nearly all actives have a fitted effect of over 50% in size. The following applies: RealTime-Glo luminescence; series mostly up to 76.8 µM. In a few lines:
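HepG2 cells (600/well) were dispensed with RealTime-Glo reagents, incubated 5 h at 37 °C, then treated with compounds in DMSO for up to 40 h. Nonlytic NanoLuc luminescence reflecting viable cells was read at each stated time point.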
Consider `CNC(=O)Oc1ccccc1C1OCCO1`, for which the Potency entry is “inactive”.
Take `N#CC(Cl)(Cl)Cl`: the Potency result was “inactive”.
For the compound `Nc1cc2c3c(c1)C(c1ccccc1)=N[C@@H](NC(=O)c1cccnc1)C(=O)N3CC2`, the Potency entry was “inactive”.
Same read-out and setting: in the case of `C#CCN1C(=O)COc2cc(F)c(N3C(=O)C4=C(CCCC4)C3=O)cc21` it was “inactive”; in that of `CCCCOC(=O)[C@@H](C)Oc1ccc(Oc2ccc(C#N)cc2F)cc1`, “inactive”.
As for `CCOC(=O)C1(c2ccccc2)CCN(CCc2ccc(N)cc2)CC1`, the Potency entry was “inactive”.
In the case of `ClCC(Cl)(Cl)Cl`, the Potency result was “inactive”.
Same read-out and setting: in the case of `CC(Oc1ccc(Oc2ncc(C(F)(F)F)cc2Cl)cc1)C(=O)O` (centres undefined) it was “inactive”; in that of `Cc1ncsc1CCCl`, “inactive”; in that of `CCN(Cc1ccc(Cl)nc1)/C(=C/[N+](=O)[O-])NC`, “inactive”.
For the compound `C[C@]12CC[C@H]3[C@@H](CC=C4C[C@@H](O)CC[C@@]43C)[C@@H]1CC[C@@H]2O`, the Potency result was “inactive”.
Regarding `NC1=NC(=O)C(c2ccccc2)O1` (centres undefined), the Potency result was “inactive”.
`Cc1cccc(C#N)c1`: the Potency entry is “inactive”.
Turning to `Clc1ccccc1N1CCNCC1`, the Potency result was “inactive”.
The same measure, in the same setting: in the case of `COP(=S)(OC)Oc1c(Cl)cc(C)cc1Cl` it was “inactive”; in that of `CN1CCC(N(Cc2ccccc2)c2ccccc2)CC1`, “inactive”.
Take `CC(C)CC#N`: the Potency entry was “inactive”.
With `CN1C[C@@H](NS(=O)(=O)N(C)C)C[C@@H]2c3cccc4c3c(cn4C)C[C@H]21`, the Potency result is “inactive”.
The same measure, in the same setting: in the case of `CCN(CC)C(C)C(=O)c1ccccc1` (centres undefined) it was “inactive”.
On to `CNC(=O)Oc1cccc(C(C)C)c1`, for which the Potency entry is “inactive”.
With `CC(=O)CCc1ccc2c(c1)OCO2`, the Potency result is “inactive”.
With `O=NN1CCN(N=O)CC1`, the Potency result is “inactive”.
In the case of `C=C(C)[C@@H]1CC=C(C=O)CC1`, the Potency entry was “inactive”.
Regarding `CNC(=O)Oc1c(C(C)(C)C)cc(C)cc1C(C)(C)C`, the Potency entry is “inactive”.
Still for that read-out and setting: in the case of `CCC1(c2ccccc2)C(=O)NC(=O)NC1=O` it was “inactive”; in that of `OCCBr`, “inactive”.
As to `BrCCCCCCBr`, the Potency entry is “inactive”.
Still for that read-out and setting: in the case of `CCCCCCBr` it was “inactive”; in that of `Fc1cc(Br)ccc1CBr`, “inactive”; in that of `Cc1cnc[nH]1`, “inactive”.
On to `NC(=O)O`, for which the Potency result is “inactive”.
Consider `CCOP(=S)(OCC)SCSc1ccc(Cl)cc1`, for which the Potency result was “inactive”.
In the case of `CC1CCC(=O)O1` (centres undefined), the Potency result is “inactive”.
For the compound `ClC(Cl)Br`, the Potency result was “inactive”.
The same measure, in the same setting: in the case of `[O]=[Cd]` it was “inactive”; in that of `Clc1cccc(N2CCNCC2)c1`, “inactive”; in that of `c1cc2c(c(N3CCNCC3)c1)OCCO2`, “inactive”.
The same measure, in the same setting: in the case of `CC(=O)CC(c1ccc(Cl)cc1)c1c(O)c2ccccc2oc1=O` (centres undefined) it was “inactive”.
